According to the supplement of paper PMC10849652:
The full data set covers some 7,900 targets. This sample favours those with a hit. About 0.6% of all pairs of compound and target were hits.

Legend:
Experiment in all cases: log2 fold change, soluble protein after heating vs DMSO (PISA); higher = thermal stabilisation; K562 cells, 10 uM, 30 min; active = over 0.2 and 3.5 SD of the protein, either way, in both replicates (recomputed)
[1] = compound: C1=CC=C(C=C1)[C@H](COC2=CC3=C(C=C2)NC(=O)N3)NC(=O)C4=CC=CN(C4=O)CC5=CC(=C(C=C5)F)F
Method in brief: (§1)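 K562 cells at 2×10^6 cells/mL were treated with 10 μM compound for 30 min. Aliquots were heated for 3 min across 48°C-58°C, pooled, and extracted in PBS with 0.5% NP-40 at 4°C; soluble protein was the supernatant after 21,000xg for 90 min. Soluble protein was quantified by TMTpro 16plex LC-MS/MS with channel sums equalised, and reported as log2 fold change in thermal stability against DMSO controls, with values from duplicates.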

[2] = compound: CC1=C(SC2=C1C(=N[C@H](C3=NN=C(N32)C)CC(=O)N)C4=CC=C(C=C4)Cl)C
Method in brief: as §1

[3] = compound: CC1=C2C(=CC=C1)N=C(N(C2=O)C3=CC=CC=C3C)CN4C=NC5=C(N=CN=C54)N
Method in brief: as §1

[4] = compound: Cc1sc2c(c1C)C(c1ccc(Cl)cc1)=N[C@@H](CC(=O)OC(C)(C)C)c1nnc(C)n1-2
Method in brief: as §1

[5] = compound: c1ccc([C@@H]2C[C@H]2NC2CCNCC2)cc1
Method in brief: as §1

Measured: log2 fold change

NIPSNAP2 (UniProt C9J7B1)
inactive: [1] -0.069

NRGN (UniProt Q92686)
inactive: [1] 0.048

OGFR (UniProt Q9NZT2)
inactive: [1] -0.016 | [2] -0.057 | [3] 0.016 | [4] 0.095 | [5] -0.046

OXSM (UniProt Q9NWU1)
inactive: [1] 0.072 | [2] -0.007 | [3] 0.045 | [4] -0.007 | [5] 0.036

NAP1L1 (UniProt P55209)
inactive: [1] -0.072 | [2] 0.003 | [3] 0.17 | [4] 0.013 | [5] 0.009

NEU1 (UniProt Q99519)
inactive: [1] -0.116 | [2] 0.004 | [3] 0.047 | [4] -0.043 | [5] -0.025

MYSM1 (UniProt Q5VVJ2)
inactive: [1] 0.07

MORC2 (UniProt Q9Y6X9)
inactive: [1] -0.293

NA (UniProt J3KR12)
inactive: [1] -0.042

OTULIN (UniProt Q96BN8)
Chain of UniProt Q96BN8 (Q96BN8 whole entry, looked up): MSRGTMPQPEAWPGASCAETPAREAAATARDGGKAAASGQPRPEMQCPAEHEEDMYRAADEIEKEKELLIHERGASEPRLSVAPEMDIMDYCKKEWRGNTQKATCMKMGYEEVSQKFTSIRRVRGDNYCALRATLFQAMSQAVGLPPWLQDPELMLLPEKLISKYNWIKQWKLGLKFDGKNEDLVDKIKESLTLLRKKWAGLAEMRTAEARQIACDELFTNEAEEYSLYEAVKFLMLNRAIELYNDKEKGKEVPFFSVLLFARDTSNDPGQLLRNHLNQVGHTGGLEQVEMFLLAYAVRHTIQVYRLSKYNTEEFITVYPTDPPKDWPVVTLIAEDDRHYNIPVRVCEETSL
inactive: [1] -0.07 | [2] -0.019 | [3] 0.124 | [4] 0.005 | [5] 0.005

MTHFS (UniProt P49914)
inactive: [1] -0.075 | [2] 0.035 | [3] -0.086 | [4] -0.023 | [5] -0.061

NMU (UniProt P48645)
inactive: [1] -0.109 | [2] 0.008 | [3] -0.03 | [4] 0.066 | [5] -0.086

NOLC1 isoform 2 (UniProt Q14978)
Chain of UniProt Q14978 (Q14978 whole entry, looked up): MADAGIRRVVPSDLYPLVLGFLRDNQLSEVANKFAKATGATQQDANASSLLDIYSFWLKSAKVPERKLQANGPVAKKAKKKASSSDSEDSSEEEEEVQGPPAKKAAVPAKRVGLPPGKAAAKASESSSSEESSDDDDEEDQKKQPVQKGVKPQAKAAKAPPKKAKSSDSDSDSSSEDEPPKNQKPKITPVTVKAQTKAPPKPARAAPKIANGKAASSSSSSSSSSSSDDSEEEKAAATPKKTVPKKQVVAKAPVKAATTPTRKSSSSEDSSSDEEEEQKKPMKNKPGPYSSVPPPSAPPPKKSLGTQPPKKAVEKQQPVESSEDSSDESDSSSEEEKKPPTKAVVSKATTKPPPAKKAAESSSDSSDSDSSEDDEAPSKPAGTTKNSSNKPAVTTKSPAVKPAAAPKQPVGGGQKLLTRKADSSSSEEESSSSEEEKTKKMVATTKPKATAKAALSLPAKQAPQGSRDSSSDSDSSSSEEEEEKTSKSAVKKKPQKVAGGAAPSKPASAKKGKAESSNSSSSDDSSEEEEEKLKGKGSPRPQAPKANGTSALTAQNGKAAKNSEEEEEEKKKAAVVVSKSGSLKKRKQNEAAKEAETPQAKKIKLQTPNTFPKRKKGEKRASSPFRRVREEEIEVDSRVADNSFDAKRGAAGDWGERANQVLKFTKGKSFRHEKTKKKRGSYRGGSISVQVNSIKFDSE
inactive: [1] 0 | [2] -0.029 | [3] 0.002 | [4] -0.012 | [5] 0.108

NA (UniProt B2RBV5)
inactive: [1] 0.002

NOP58 (UniProt Q9Y2X3)
inactive: [1] 0.039 | [2] -0.151 | [3] -0.063 | [4] 0.068 | [5] 0.031

NOSIP (UniProt Q9Y314)
Chain of UniProt Q9Y314 (Q9Y314 whole entry, looked up): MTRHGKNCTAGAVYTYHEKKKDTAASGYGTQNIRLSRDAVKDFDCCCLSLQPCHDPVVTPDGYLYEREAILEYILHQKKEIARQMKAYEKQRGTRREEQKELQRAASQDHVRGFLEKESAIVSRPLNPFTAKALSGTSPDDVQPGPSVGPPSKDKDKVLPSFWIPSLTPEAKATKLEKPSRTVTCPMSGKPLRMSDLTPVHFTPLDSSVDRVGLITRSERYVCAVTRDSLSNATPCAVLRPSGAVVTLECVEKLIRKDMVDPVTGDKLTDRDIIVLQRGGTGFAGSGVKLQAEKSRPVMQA
inactive: [1] 0.056 | [2] 0.043 | [3] 0.179 | [4] -0.043 | [5] 0.016

OVCA2 (UniProt Q8WZ82)
inactive: [1] -0.152

NEMP1 (UniProt O14524)
inactive: [1] 0.015 | [2] -0.003 | [3] 0.036 | [4] 0.048 | [5] -0.018

NFE2 (UniProt Q16621)
inactive: [1] 0.054 | [2] -0.004 | [3] 0.12 | [4] 0.087 | [5] 0.145

MRPS27 isoform 2 (UniProt Q92552)
inactive: [1] -0.063 | [2] 0.04 | [3] 0.01 | [4] 0.035 | [5] -0.059

MUL1 (UniProt Q969V5)
inactive: [1] -0.002 | [2] 0.006 | [3] 0.044 | [4] -0.107 | [5] 0.02

NUP205 (UniProt Q92621)
inactive: [1] -0.004 | [2] 0.035 | [3] 0.08 | [4] -0.043 | [5] 0.008

MSH3 (UniProt P20585)
inactive: [1] 0.008 | [2] 0.085 | [3] 0.052 | [4] -0.028 | [5] -0.087

ORC5 (UniProt O43913)
Chain of UniProt O43913 (O43913 whole entry, looked up): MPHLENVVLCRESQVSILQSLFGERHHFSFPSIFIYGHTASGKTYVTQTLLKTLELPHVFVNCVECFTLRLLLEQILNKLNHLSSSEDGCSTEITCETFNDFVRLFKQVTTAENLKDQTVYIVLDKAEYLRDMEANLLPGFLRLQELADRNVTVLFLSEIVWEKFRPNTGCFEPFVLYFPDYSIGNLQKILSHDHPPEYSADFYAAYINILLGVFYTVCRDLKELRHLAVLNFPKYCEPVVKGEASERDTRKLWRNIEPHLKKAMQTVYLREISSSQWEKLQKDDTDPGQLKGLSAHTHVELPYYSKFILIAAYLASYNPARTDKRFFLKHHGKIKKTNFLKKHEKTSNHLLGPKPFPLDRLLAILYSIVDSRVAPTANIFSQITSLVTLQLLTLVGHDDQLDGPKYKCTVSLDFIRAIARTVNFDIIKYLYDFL
inactive: [1] -0.081 | [2] 0.02 | [3] 0.144 | [4] -0.016 | [5] -0.044

NDUFA12 (UniProt Q9UI09)
inactive: [1] -0.046 | [2] 0.126 | [3] 0.145 | [4] -0.086 | [5] -0.051

NCAPG (UniProt Q9BPX3)
inactive: [1] -0.033 | [2] 0.019 | [3] 0.101 | [4] -0.002 | [5] -0.002

MND1 (UniProt Q9BWT6)
inactive: [1] 0.009 | [2] 0.012 | [3] 0.081 | [4] 0.088 | [5] 0.102

NPM3 (UniProt O75607)
Chain of UniProt O75607 (O75607 whole entry, looked up): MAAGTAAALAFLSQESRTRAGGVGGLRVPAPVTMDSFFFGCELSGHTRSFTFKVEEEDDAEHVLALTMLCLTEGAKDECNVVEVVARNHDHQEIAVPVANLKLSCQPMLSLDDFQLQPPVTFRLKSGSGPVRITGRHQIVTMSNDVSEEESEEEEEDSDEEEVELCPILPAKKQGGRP
inactive: [1] 0.066 | [2] -0.08 | [3] -0.087 | [4] 0.107 | [5] -0.019

NIPSNAP2 (UniProt O75323)
inactive: [1] -0.038 | [2] 0.008 | [3] 0.036 | [4] -0.019 | [5] -0.051

NKTR (UniProt P30414)
inactive: [1] 0.014

NMT2 (UniProt O60551)
inactive: [1] -0.045 | [2] 0.053 | [3] 0.092 | [4] 0.026 | [5] -0.107

MRPS15 (UniProt P82914)
inactive: [1] -0.035 | [2] 0.077 | [3] -0.056 | [4] 0.066 | [5] -0.097

NA, A0A0B4J2A0
inactive: [1] -0.035 | [2] -0.005 | [3] 0.015 | [4] -0.097 | [5] -0.007

PAK1 isoform 2 (UniProt Q13153)
inactive: [1] -0.152 | [2] 0.097 | [3] -0.113 | [4] -0.02 | [5] -0.092

NCL (UniProt P19338)
inactive: [1] 0.158 | [2] -0.365 | [3] -0.299 | [4] 0.227 | [5] 0

MOB3B (UniProt Q86TA1)
Chain of UniProt Q86TA1 (Q86TA1 whole entry, looked up): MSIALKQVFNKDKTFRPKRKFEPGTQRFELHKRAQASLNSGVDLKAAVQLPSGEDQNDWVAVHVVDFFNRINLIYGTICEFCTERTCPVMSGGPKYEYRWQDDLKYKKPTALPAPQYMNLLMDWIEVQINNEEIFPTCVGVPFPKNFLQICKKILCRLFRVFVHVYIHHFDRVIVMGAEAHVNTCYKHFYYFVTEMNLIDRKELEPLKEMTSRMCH
inactive: [1] 0 | [2] 0.029 | [3] 0.178 | [4] 0.041 | [5] -0.088

NDFIP1 (UniProt Q9BT67)
inactive: [1] 0.035 | [2] -0.162 | [3] -0.076 | [4] -0.111 | [5] 0.052

NCOR1 (UniProt O75376)
inactive: [1] -0.102 | [2] 0.06 | [3] 0.002 | [4] 0.016 | [5] -0.111

OGFOD1 (UniProt Q8N543)
inactive: [1] -0.02 | [2] 0.047 | [3] 0.041 | [4] -0.015 | [5] -0.007

MTHFD1 (UniProt P11586)
inactive: [1] -0.059 | [2] 0.024 | [3] 0.018 | [4] -0.013 | [5] -0.019

NDUFB7 (UniProt P17568)
inactive: [1] -0.032 | [2] -0.01 | [3] -0.004 | [4] -0.015 | [5] 0.03

MRPS22 (UniProt P82650)
inactive: [1] -0.016 | [2] 0.05 | [3] -0.037 | [4] 0.087 | [5] -0.063

NGLY1 (UniProt Q96IV0)
Chain of UniProt Q96IV0 (Q96IV0 whole entry, looked up): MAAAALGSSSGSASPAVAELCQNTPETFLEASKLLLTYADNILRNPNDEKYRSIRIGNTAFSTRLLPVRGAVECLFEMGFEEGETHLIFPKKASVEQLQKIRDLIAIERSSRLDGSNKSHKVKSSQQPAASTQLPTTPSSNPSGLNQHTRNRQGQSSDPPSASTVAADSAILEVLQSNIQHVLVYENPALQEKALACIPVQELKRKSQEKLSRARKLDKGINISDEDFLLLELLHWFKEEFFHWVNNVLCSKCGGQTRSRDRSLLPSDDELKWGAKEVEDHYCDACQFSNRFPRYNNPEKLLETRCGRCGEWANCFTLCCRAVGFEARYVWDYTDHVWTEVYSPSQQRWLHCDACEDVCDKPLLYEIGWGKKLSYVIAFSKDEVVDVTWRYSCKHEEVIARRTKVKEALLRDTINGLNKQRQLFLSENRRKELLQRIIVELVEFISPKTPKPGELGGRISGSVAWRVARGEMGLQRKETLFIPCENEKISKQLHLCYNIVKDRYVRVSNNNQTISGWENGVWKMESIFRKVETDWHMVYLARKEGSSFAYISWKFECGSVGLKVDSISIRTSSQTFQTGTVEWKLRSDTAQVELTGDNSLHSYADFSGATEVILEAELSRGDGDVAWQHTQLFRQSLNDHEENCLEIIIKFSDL
inactive: [1] -0.084 | [2] 0.01 | [3] 0.114 | [4] 0.014 | [5] -0.046

NMT1 (UniProt P30419)
inactive: [1] 0 | [2] 0.032 | [3] -0.001 | [4] 0.076 | [5] -0.018

MYLK (UniProt Q15746)
inactive: [1] -0.08 | [2] -0.053 | [3] 0.096 | [4] 0.118 | [5] -0.21

MON2 isoform 5 (UniProt Q7Z3U7)
inactive: [1] -0.023 | [2] 0.016 | [3] 0.109 | [4] -0.025 | [5] -0.073

MPP1 (UniProt Q00013)
inactive: [1] -0.055 | [2] -0.06 | [3] 0.051 | [4] -0.024 | [5] 0.013

NR2C2AP isoform 2 (UniProt Q86WQ0)
Chain of UniProt Q86WQ0 (Q86WQ0 whole entry, looked up): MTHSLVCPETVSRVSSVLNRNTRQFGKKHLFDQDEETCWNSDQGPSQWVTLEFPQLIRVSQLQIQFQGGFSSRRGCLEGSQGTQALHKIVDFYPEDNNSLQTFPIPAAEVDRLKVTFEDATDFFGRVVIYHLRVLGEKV
inactive: [1] -0.016 | [2] 0.043 | [3] 0.081 | [4] -0.067 | [5] 0.032

NDUFS7 (UniProt O75251)
inactive: [1] 0 | [2] 0.062 | [3] 0.015 | [4] -0.051 | [5] -0.022

OPA1 isoform 2 (UniProt O60313)
inactive: [1] -0.054 | [2] 0.028 | [3] 0.021 | [4] -0.03 | [5] -0.037

MRPS6 (UniProt P82932)
inactive: [1] -0.084 | [2] 0.012 | [3] 0.052 | [4] 0.052 | [5] -0.022

NDUFS4 (UniProt O43181)
inactive: [1] 0.078 | [2] -0.04 | [3] -0.096 | [4] 0.093 | [5] 0.086

NA isoform 3 (UniProt Q4G0T1)
Chain of UniProt Q4G0T1 (Q4G0T1 whole entry, looked up): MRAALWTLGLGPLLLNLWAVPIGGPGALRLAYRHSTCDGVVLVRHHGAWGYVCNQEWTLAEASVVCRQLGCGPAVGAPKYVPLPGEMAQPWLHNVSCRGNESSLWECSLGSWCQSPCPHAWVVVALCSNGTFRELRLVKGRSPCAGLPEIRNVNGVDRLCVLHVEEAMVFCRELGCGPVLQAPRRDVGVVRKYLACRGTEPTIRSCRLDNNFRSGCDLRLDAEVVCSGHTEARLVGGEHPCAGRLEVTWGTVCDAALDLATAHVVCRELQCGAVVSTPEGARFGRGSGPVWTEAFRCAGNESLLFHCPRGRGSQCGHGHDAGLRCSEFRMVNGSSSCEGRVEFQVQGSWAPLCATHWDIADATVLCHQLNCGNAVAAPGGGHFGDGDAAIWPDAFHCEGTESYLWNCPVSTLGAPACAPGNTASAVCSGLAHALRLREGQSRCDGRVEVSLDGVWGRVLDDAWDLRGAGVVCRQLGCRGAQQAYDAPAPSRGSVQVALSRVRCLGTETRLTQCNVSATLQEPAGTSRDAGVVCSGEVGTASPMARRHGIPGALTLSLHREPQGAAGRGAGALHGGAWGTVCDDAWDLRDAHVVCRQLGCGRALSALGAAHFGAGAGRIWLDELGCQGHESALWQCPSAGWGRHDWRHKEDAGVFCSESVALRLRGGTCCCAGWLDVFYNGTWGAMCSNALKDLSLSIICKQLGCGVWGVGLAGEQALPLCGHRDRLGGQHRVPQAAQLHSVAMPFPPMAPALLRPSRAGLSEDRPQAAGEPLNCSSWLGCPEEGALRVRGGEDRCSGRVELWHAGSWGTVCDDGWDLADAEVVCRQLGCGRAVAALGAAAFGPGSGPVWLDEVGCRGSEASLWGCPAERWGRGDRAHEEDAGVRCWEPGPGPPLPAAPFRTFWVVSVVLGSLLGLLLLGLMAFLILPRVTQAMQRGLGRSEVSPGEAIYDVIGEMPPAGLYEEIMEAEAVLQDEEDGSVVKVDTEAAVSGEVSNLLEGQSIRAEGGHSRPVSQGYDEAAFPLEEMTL
inactive: [1] 0.161 | [2] -0.017 | [3] 0.026 | [4] 0.024 | [5] -0.126

NMNAT1 (UniProt Q9HAN9)
inactive: [1] 0.1 | [2] -0.055 | [3] -0.088 | [4] 0.304 | [5] 0.02

NKAP (UniProt Q8N5F7)
inactive: [1] -0.013 | [2] 0.148 | [3] 0.049 | [4] 0.078 | [5] 0.171

MTMR14 (UniProt Q8NCE2)
Chain of UniProt Q8NCE2 (Q8NCE2 whole entry, looked up): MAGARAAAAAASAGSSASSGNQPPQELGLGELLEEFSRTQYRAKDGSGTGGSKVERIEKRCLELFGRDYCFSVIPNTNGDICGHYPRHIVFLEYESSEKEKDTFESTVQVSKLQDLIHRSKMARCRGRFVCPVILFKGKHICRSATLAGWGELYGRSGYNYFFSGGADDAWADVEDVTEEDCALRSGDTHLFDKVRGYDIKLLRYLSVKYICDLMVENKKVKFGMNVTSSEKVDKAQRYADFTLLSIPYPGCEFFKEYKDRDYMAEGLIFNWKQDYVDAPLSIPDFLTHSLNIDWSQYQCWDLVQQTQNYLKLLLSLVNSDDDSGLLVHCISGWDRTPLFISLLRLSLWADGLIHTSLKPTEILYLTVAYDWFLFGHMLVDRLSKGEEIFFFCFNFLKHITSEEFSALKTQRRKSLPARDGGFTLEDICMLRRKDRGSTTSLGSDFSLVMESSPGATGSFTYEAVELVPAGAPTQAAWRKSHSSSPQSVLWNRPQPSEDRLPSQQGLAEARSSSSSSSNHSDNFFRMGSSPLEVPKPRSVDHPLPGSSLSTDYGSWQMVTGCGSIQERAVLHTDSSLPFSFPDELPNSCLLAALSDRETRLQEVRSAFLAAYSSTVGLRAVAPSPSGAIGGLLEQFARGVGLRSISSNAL
inactive: [1] 0.03 | [2] 0.047 | [3] 0.156 | [4] -0.011 | [5] 0.069

MT-ND1 (UniProt P03886)
Chain of UniProt P03886 (P03886 whole entry, looked up): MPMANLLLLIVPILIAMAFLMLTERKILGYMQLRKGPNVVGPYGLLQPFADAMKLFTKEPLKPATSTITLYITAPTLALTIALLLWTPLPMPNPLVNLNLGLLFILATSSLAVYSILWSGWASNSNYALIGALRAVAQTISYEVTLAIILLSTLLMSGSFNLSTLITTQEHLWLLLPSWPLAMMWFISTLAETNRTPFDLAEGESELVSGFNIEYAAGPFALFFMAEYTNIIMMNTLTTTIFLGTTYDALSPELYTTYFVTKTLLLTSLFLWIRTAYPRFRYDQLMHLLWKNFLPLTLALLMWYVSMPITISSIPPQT
inactive: [1] -0.024 | [2] -0.12 | [3] -0.24 | [4] -0.102 | [5] 0.177

MMADHC (UniProt Q9H3L0)
inactive: [1] 0.056 | [2] -0.155 | [3] 0.057 | [4] 0.088 | [5] 0.077
